# An excerpt weighted towards active compounds, which were near 19% of everything screened.
# VP16 counter: inhibits Gal4-VP16 luciferase reporter, ROR gamma counter-screen; Drosophila S2 Gal4-VP16 UAS-luciferase, luminescence, 20 h; Potency, µM (titrated, usually from 53.6 µM), inactives show at the highest dose activity, negative = inhibition, hits mostly inhibitors; hit rate 3.5% among 310,000; AID 2546;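 further: Gal4-VP16 expression switched on by copper sulfate through the metallothionein promoter; nearly all actives have a fitted effect of over 50% in size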
# RORg inh: blocks mouse ROR gamma transcriptional activity. P51450. Drosophila S2 Gal4-RORgamma UAS-luciferase reporter, 20 h. Potency, µM (titrated, usually from 53.6 µM), for the others: at the highest dose activity change, negative = inhibition, hits mostly inhibitors. hit rate 5.4% among 310,000; further: nearly all actives have a fitted effect of over 60% in size
#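 In this cell-based reporter format, copper sulfate (700 uM final) drives Gal4–ROR gamma fusion expression from a metallothionein promoter in Drosophila Schneider cells; compounds preincubated 1 hr, reporter read after 20 hr at ambient temperature.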
# TDP1 block: inhibitors of human tyrosyl-DNA phosphodiesterase TDP1; recombinant TDP1, AlphaScreen DNA substrate cleavage; hit rate 0.28% among 350,000; Potency, µM (series often up to 130 µM), for the others: top-dose activity change, negative = inhibition, most hits filed as inhibitors; further: nearly all actives have a fitted effect of over 40% in size
# Target sequence (Q9NUW8 whole entry, looked up): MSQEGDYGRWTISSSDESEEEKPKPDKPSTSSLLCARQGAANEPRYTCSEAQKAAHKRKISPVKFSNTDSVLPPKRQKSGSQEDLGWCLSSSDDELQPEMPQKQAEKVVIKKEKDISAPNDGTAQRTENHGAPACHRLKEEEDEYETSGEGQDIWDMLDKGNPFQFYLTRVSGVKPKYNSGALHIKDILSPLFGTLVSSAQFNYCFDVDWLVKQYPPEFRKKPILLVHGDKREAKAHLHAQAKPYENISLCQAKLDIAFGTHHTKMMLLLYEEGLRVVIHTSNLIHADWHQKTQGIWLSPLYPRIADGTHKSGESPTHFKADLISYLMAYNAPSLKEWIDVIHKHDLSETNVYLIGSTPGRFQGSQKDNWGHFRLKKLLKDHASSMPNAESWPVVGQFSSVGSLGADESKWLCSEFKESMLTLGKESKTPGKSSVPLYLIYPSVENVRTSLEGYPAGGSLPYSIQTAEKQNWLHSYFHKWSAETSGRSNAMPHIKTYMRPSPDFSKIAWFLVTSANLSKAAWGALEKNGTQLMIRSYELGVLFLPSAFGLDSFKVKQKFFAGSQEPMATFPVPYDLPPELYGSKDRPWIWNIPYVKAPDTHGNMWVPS
#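 Signal: AlphaScreen proximity between streptavidin donor and anti-FITC acceptor beads on intact substrate. Reaction: Tdp1 1 nM, substrate 15 nM final, 5 min RT after 15 min compound preincubation.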
# DT40 TDP1 CPT: DT40-hTDP1 cell growth loss with CPT. chicken DT40 Tdp1-/-;hTDP1 cells + 20 nM CPT, ATP luminescence, 48 h. Potency, µM (titrated, usually from 46.2 µM), for the others: top-dose activity change, negative = growth inhibition, hits mostly inhibitors. hit rate 12% among 420,000. AID 686979; further: nearly all actives have a fitted effect of over 55% in size
#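 Chicken DT40 Tdp1-/- cells stably complemented with human TDP1 were seeded at 400 cells/well in medium containing 20 nM camptothecin, exposed to pin-transferred compounds, and grown at 37 °C for at least 48 hr. Viability was read as ATP luminescence.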
# TDP1 cell noCPT: qHTS for Inhibitors of human tyrosyl-DNA phosphodiesterase 1 (TDP1): qHTS in cells in absence of CPT. DT40 Tdp1-/- hTDP1 cells, no CPT, ATP luminescence, 48 h. Potency, µM (top dose mostly 46.2 µM), without a hit: at the highest dose activity change, negative = growth inhibition, usual class: inhibitors. hit rate 15% among 420,000. AID 686978, 2013; further: nearly all actives have a fitted effect of over 55% in size
#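 Cells were dispensed at 400 per well, compounds added by pin tool, plates incubated ≥48 hr at 37 °C, then CellTiter-Glo added for 30 min at room temperature before luminescence reading. Line: DT40 Tdp1-/- complemented with hTDP1; camptothecin omitted.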
# Numbers without * were called inactive; ? = inconclusive; . = no result given; [ ] = another dose, or the depositor's remark. The call rests on the fitted dose curve; in most records, active means well fitted curve in the direction sought with a large enough effect; inconclusive means small, poorly fitted or top-dose-only effect, or another doubt; inactive means no such curve, though single readings can be large; an effect the other way counts as inactive or inconclusive. On the % scale 0 is the no-effect control and ±100 the full control effect; potency means the concentration at half of the fitted maximal effect.
SMILES,VP16 counter,RORg inh,TDP1 block,DT40 TDP1 CPT,TDP1 cell noCPT
O=C(O)Cn1nnn(-c2ccccc2)c1=S,-8%,-3%,4%,2%,10%
CCN1CCN(c2ccc(S(=O)(=O)N3CCOCC3)cc2NC(=O)c2ccc(C(F)(F)F)cc2)CC1,.,.,0%,-5%,-14%
CCOc1ccc(NC(=O)CSc2oc(-c3cccs3)nc2S(=O)(=O)c2ccc(C)cc2)cc1,.,.,0%,12µM*,3.3µM*
O=C(NCc1ccccn1)c1ccco1,5%,-9%,2%,-1%,12%
Cc1ccccc1-c1nn[nH]n1,2%,19%,1%,-21%,3%
OC(CN1CCCCC1)Cn1c2ccccc2c2cc(Br)ccc21 (configuration not stated),-1%,-13%,.,16µM*,16µM*
COc1ccc(CNC(=O)COc2cc3c(c4oc(=O)cc(C)c24)CCC(C)(C)O3)cc1OC,-4%,12%,.,21µM*,23µM*
CC1Cc2ccccc2N1C(=O)COc1cccc(-n2cnnn2)c1 (configuration not stated),3%,7%,2%,-30%,?
CCN(CC)CCCNC(=O)CSc1nc2nc(C)c(Cc3c(F)cccc3Cl)c(C)n2n1,.,.,3%,?,6.5µM*
CCOc1ccc2nc(N3C(=O)/C(=C/c4ccccc4)NC3=S)sc2c1,1.1µM*,1.3µM*,8%,23µM*,?
COc1ccc(N(CCCN2C(=O)c3cccc4cccc(c34)C2=O)C(=O)c2cccs2)cc1,?,-3%,3%,?,?
CCN1CCN(S(=O)(=O)c2ccc(Cl)c(C(=O)N(CC)Cc3ccccc3)c2)CC1,.,.,1%,?,?
Cc1ccccc1OCC(=O)NNC(=S)NC(=O)c1ccco1,?,13µM*,12%,22µM*,10µM*
CC(SCc1ccccc1)C(=O)N/N=C/c1ccc2c(c1)OCO2 (configuration not stated),-7%,?,8%,-28%,-17%
CCOC(=O)CN(C)C(=O)c1cnn(-c2ncc3c(n2)-c2ccccc2CCC3)c1C,.,.,.,4%[9.04 µM],?
O=C(CN1C(=O)/C(=C2\SC(=S)N(C3CCS(=O)(=O)C3)C2=O)c2ccccc21)Nc1ccc(F)cc1 (configuration not stated),6%,-17%,3%,6.5µM*,?
Fc1cnc(N/N=C/c2ccc(-c3ccc(Br)cc3)o2)nc1N1CCOCC1,?,?,8%,11%,3%
O=C(CSc1nc2ccsc2c(=O)n1-c1ccc(Br)cc1)NCc1ccccc1,.,.,-2%,?,?
COc1cc2c(cc1OC)C(COc1ccc3c(C)cc(=O)oc3c1)N(C(=O)c1ccco1)CC2 (configuration not stated),-13%,-10%,1%,?,21µM*
CCc1nnc(NC(=O)CCC(=O)N2CCCC(O)C2)s1 (configuration not stated),-14%,-12%,-1%,2%,7%
Cc1ccc(S(=O)(=O)c2nc(S(C)(=O)=O)sc2NCc2ccc3c(c2)OCO3)cc1,-4%,44%,1%,?,?
O=c1c2ccccc2[nH]c2ccc(F)cc12,?,10%,3%,21µM*,9.2µM*
CC1(C(=O)NS(=O)(=O)c2ccc(F)cc2F)CCN1C(=O)Cc1ccc(-c2ccccc2)cc1 (configuration not stated),.,.,.,-5%,-13%
CC1CCCCN1C(=O)COC(=O)c1ccc(S(C)(=O)=O)c([N+](=O)[O-])c1 (configuration not stated),.,.,-1%,2.2µM*,3.2µM*
Cc1ccccc1-c1nc2c(=O)n(C)c(=O)nc-2n(C)n1,.,.,2%,0.71µM*,0.63µM*
SMILES,VP16 counter,RORg inh,TDP1 block,DT40 TDP1 CPT,TDP1 cell noCPT
COc1cc(C(=O)OCC(=O)Nc2ccc(SC(F)F)cc2)cc(OC)c1OC,1µM*,?,0%,?,?
Fc1ccc(Nc2cncc(-c3ccsc3)c2)cc1Cl,.,.,.,16µM*,18µM*
CC(=O)c1cccc(NC(=O)c2cc3nc(-c4ccc(Br)cc4)cc(C(F)(F)F)n3n2)c1,.,.,-3%,6.5µM*,6.5µM*
COc1cccc(CNCCSc2nnnn2C)c1OCc1ccc(Cl)cc1Cl,.,.,12%,16µM*,23µM*
Cc1c(C(=O)O)sc(S(=O)(=O)N2CCN(C(=O)Cc3ccccc3Cl)CC2)c1C(=O)O,.,.,-1%[56.1 µM],10%,-22%
Cc1nnc(SCC(=O)NC2CCCc3c2cnn3-c2ccccc2F)o1 (configuration not stated),-1%,5%,1%,-6%,19%
CN(CC(=O)NCCc1ccc(S(N)(=O)=O)cc1)c1ccccc1,-8%,10%,0%,6%,9%
O=C(CCS(=O)(=O)c1cccs1)Nc1ccc(C(=O)NC2CCCC2)cc1,-4%,14%,-2%,1%,16%
CCOC(=O)C[C@@H](CC(C)=O)C(=O)OCC,-2%[10 µM],0%[10 µM],5%[21 µM],.,.
Cc1cc(-n2c(C)nc3ccccc3c2=O)ccc1NC(=O)c1ccccc1[N+](=O)[O-],.,.,0%,18µM*,16µM*
CC/C=C\C/C=C\C/C=C\C/C=C\C/C=C\C/C=C\CCC(=O)NCC(=O)O,-2%,9%,4%,.,.
CCCCOc1ccc(C(=O)NCC2(c3ccccc3)CCOCC2)cc1,-10%,-8%,3%,21µM*,?
COc1ccccc1NS(=O)(=O)c1ccc(-c2cnc(C3CC3)o2)cc1,-1%,-6%,2%,0.73µM*,0.92µM*
CCC(=O)N1CCc2cc(S(=O)(=O)NCCC(=O)NC(C)c3ccccc3)ccc21 (configuration not stated),.,.,0%,?,-17%
CCOC(=O)CCn1cnc2onc(-c3ccccc3Cl)c2c1=O,.,.,1%,7%,-10%
CC(C)CC(=O)NC(c1ccccc1)c1c(O)ccc2ccccc12 (configuration not stated),22%,26%,.,?,?
CCN(CC)S(=O)(=O)c1ccc(C)c(NC(=O)COc2ccc3c(C)cc(=O)oc3c2)c1,-5%,31%,-3%,?,?
